Screens: PubChem, National Center for Advancing Translational Sciences (NCATS)
HT1080-NT tox: kills 2HG-producing HT-1080-NT fibrosarcoma cells; HT-1080-NT fibrosarcoma viability, CellTiter-Glo ATP luminescence, 48 h; Potency, µM (top dose mostly 46.1 µM), inactives show at the top dose activity, negative = less viability, usual class: cytotoxic; 360,000 compounds, 1.6% hits;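 note: NT is the 2HG producing partner of a matched IDH1 knockdown line; potency is the fitted concentration of half-maximal effect; 0% = DMSO-treated cells and -100% = media-only wells without cells; nearly all actives have a fitted effect of over 55% in size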
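HT-1080-NT fibrosarcoma cells (2HG-overproducing), 750 cells/well in RPMI with 5% FBS, dosed after 2 h and incubated 48 h at 37C. CellTiter-Glo luminescence normalized to DMSO and no-cell wells; concentration-response curves fitted and classed.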
HT1080 IDH1KD tx: toxicity to HT-1080 IDH1 knockdown cells (counter line) | HT-1080 IDH1 knockdown viability, ATP luminescence, 48 h | Potency, µM (titrated, usually from 46.1 µM), for inactives: top-dose activity, negative = toxicity, actives largely listed as cytotoxic | 360,000 compounds, 2% hits;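 note: potency is the fitted concentration of half-maximal effect; 0% = DMSO wells and -100% = cell-free medium wells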
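IDH1KD HT-1080 cells, 750/well, RPMI + 5% FBS; compound pinned after 2 h settling; 48 h, 37 °C; CellTiter-Glo luminescence; % activity normalised to DMSO and no-cell wells; curves fitted, classed by r2 and efficacy.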
ELG1 repair inh: inhibitors of ELG1-dependent DNA repair in HEK293T cells; HEK293T ELG1-luciferase reporter, luminescence, 16 h; DNA damage induced by 5-fluorouridine; Potency, µM (series often up to 46.1 µM), without a hit: at the top dose activity change, negative = inhibition, usual class: inhibitors; 330,000 compounds, 2.3% hits; note: potency is the fitted concentration of half-maximal effect; nearly all actives have a fitted effect of over 55% in size
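Overnight (16 hr) co-exposure of 2,000 cells/well to 5-fluorouridine and compound at 37 °C preceded detection. Luciferase was quantified via ONE-Glo luminescence; loss of signal denotes inhibition.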
IL1B secr inh: blocks inflammasome-driven IL-1 beta release | 360,000 compounds, 4.7% hits | THP-1 LPS/ATP IL-1B secretion, AlphaLISA, 16 h; hits give low values | AID 743279 | activity change, % at 57.5 µM; in the data active = activity change below about -50%; inconclusive = mostly about -30% to -49%
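THP-1 cells pretreated 1 hr with compounds (up to 57.5 uM final), then stimulated with LPS (250 ng/mL final) plus ATP (1.25 mM final); secreted IL-1B measured by AlphaLISA after 16 hr, decreased signal indicating inhibition.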
DT40 TDP1 no CPT: qHTS for Inhibitors of human tyrosyl-DNA phosphodiesterase 1 (TDP1): qHTS in cells in absence of CPT; Potency, µM (highest dose often 46.2 µM), for the others: at the highest dose activity change, negative = growth inhibition, most hits filed as inhibitors; DT40 Tdp1-/- hTDP1 cells, no CPT, ATP luminescence, 48 h; 420,000 compounds, 15% hits; note: potency is the fitted concentration of half-maximal effect; nearly all actives have a fitted effect of over 55% in size
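Growth of hTDP1-complemented DT40 Tdp1-knockout cells is measured by ATP luminescence after at least 48 hr compound exposure at 37 °C, with DMSO substituting for the 20 nM CPT used in the parallel screen.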
DT40 TDP1 CPT: growth inhibition of DT40 Tdp1-/-;hTDP1 cells with camptothecin (screen for TDP1 inhibitors); chicken DT40 Tdp1-/-;hTDP1 cells + 20 nM CPT, ATP luminescence, 48 h; Potency, µM (titrated, usually from 46.2 µM), without a hit: at the top dose activity change, negative = growth inhibition, usual class: inhibitors; 420,000 compounds, 12% hits; AID 686979; note: potency is the fitted concentration of half-maximal effect; nearly all actives have a fitted effect of over 55% in size
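Cell growth measured by CellTiter-Glo luminescence after a minimum 48 h, 37 C compound exposure with 20 nM CPT in Tdp1-knockout DT40 cells stably expressing hTDP1, seeded 400/well; qHTS titration format.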
The depositor's hits bear a star; ? = inconclusive; / = no result shown; [ ] = dose if it differs, or a comment. An excerpt weighted towards active compounds, which were near 19% of everything screened. Unless noted, calls come from the whole dose curve; as a rule, active = well fitted curve in the direction sought with a large enough effect; inconclusive = small, poorly fitted or top-dose-only effect, or another doubt; inactive = no such curve, though single readings can be large; an effect the other way counts as inactive or inconclusive. Unless noted, % is set by controls: 0 for no effect and ±100 for the full control effect.

SMILES	HT1080-NT tox	HT1080 IDH1KD tx	ELG1 repair inh	IL1B secr inh	DT40 TDP1 no CPT	DT40 TDP1 CPT
CCc1ccccc1NC(=O)Cn1ccn(-c2cc(C)cc(C)c2)c(=O)c1=O	/	/	/	/	-15%	-21%
COCc1cc(=O)[nH]c(N2CCN(Cc3ccc4c(c3)OCO4)CC2)n1	0%	4%	-7%	4	-11%	-3%
COc1cccc(N2C(=O)N(Cc3ccc(C#N)cc3)c3ccccc3S2(=O)=O)c1	/	/	/	/	-30%	5%
COc1cc2c(cc1OC)CN(C(=O)/C=C/c1ccc([N+](=O)[O-])cc1)CC2	14%	-4%	-19%	-5	16µM*	18µM*
c1ccc2c(c1)Nc1cc3ccccc3cc1O2	19%	-3%	/	0	?	2%
CCCc1nc2cccnc2n1C1CCN(C(=O)CC2NC(=O)c3ccccc32)CC1 (stereo not given)	/	/	/	/	-13%	0%
Cc1ccc(-c2nnc(N3CC(C)OC(C)C3)c3ccccc23)cc1 (stereo not given)	2%	1%	?	-75*	16µM*	29µM*
CCOC(=O)c1ccc(NC(=S)N(CCN(C)C)Cc2cccs2)cc1	-58%	?	?	19	?	16µM*
Cc1onc(-c2c(Cl)cccc2Cl)c1C(=O)Nc1nc(C(C)(C)C)cs1	?	?	-7%	?	23µM*	?
O=C(Nc1ccc(Cl)cc1)c1cc(S(=O)(=O)Nc2ccccn2)ccc1Cl	-22%	-28%	-12%	25	16µM*	?
C=COc1ccc(N2C(=O)c3ccccc3OC2C)cc1 (stereo not given)	9%	22%	1%	-4	21µM*	?
O=C(NCC(c1ccco1)N1CCCC1)c1cccc(S(=O)(=O)Nc2ccc(F)cc2)c1 (stereo not given)	-8%	-7%	0%	10	?	-30%
O=C1C2C3CCCC3=C3CCCC3C2C(=O)N1c1ccc(F)cc1 (stereo not given)	-4%	-6%	-12%	16	18µM*	?
COc1ccc(/C=N/NC(=O)c2cccnc2)cc1CN1CCc2cc(OC)c(OC)cc2C1C (stereo not given)	-13%	-12%	-22%	50	-19%	-2%
CC(=O)N1CCC[C@@]2(CCN(c3ncccn3)C2)C1	/	/	/	/	-4%	4%
COc1ccc(CCNC(=O)CSc2nc3scc(-c4ccccc4)c3c(=O)[nH]2)cc1	-21%	-3%	?	21	?	?
Cc1nc2ccc(NC(=O)c3ccc(C)c(S(=O)(=O)N4CCOCC4)c3)cc2s1	-5%[9.24 µM]	-1%	?	-23	?	18µM*
O=C(COC(=O)c1ccc(F)c(S(=O)(=O)N2CCOCC2)c1)Nc1ccc2[nH]c(=O)[nH]c2c1	3%	2%	2%	0	26%	16%
NNC(=O)COc1ccc(F)cc1	-4%	-28%	-4%	9	-1%	-8%
O=C(NCc1cccnc1)c1ccc(COc2ccccc2Br)cc1	-5%	-25%	?	-87*	?	7%
CCOC(=O)C(C)N1C(=O)S/C(=C\c2ccc(-c3ccccc3C(=O)O)o2)C1=O (stereo not given)	2%	3%	-4%	3	-2%	2%
COCc1c(C(=O)N/N=C(/C)c2ccc(OCc3ccccc3)cc2)nnn1-c1nonc1N	0%	0%	?	?	33%	-12%
CCC(CC)C(=O)c1c[nH]c(C(=O)NCCc2ccccn2)c1	?	25%	18%	-11	?	?
O=C(c1ccc(NC2=NC3CS(=O)(=O)CC3S2)cc1)N1CCN(c2ccc([N+](=O)[O-])cc2)CC1 (stereo not given)	0%	13%	?	0	0%	-8%
Cc1ccc(/C(O)=C/c2nc3ccccc3oc2=O)cc1	-12%	23µM*	2%	/	?	-27%
SMILES	HT1080-NT tox	HT1080 IDH1KD tx	ELG1 repair inh	IL1B secr inh	DT40 TDP1 no CPT	DT40 TDP1 CPT
COc1cc(Cl)c(NC(=O)c2cc3ccccn3n2)c(OC)c1	/	/	/	/	21µM*	16µM*
COc1ccc(CN2CCN(C(=O)c3ccc4nc(N5CCOCC5)sc4c3)CC2)c(OC)c1OC	1%	0%	21µM*	47	?	-7%
CCC(C(=O)Nc1ccccc1)n1nc(-c2cc(C)ccc2C)ccc1=O (stereo not given)	/	/	/	/	-29%	?
O=C(NC12CC3CC(CC(C3)C1)C2)c1ccc([N+](=O)[O-])cc1	1%	-6%	1%	?	-16%	?
COCCNC(=O)c1c(N)n(-c2cccc(C)c2)c2nc3ccccc3nc12	-28%	-28%	0%	-53*	?	?
Cc1ccccc1Cn1nc(C)c(NC(=O)c2sc3ccccc3c2Cl)c1C	-18%	?	26µM*	-26	21µM*	?
CC(=O)Nc1ccc(S(=O)(=O)N(Cc2cccnc2)Cc2cc3ccc(C)cc3[nH]c2=O)cc1	-4%	0%	-18%	-10	15µM*	?
Cc1cccc(C(=O)NCc2ccco2)c1	5%	5%	3%	12	-7%	?
COc1ccc(C(=O)Nc2ccc(-c3nc4ncccc4o3)cc2C)cc1Br	/	/	/	/	?	10µM*
Cc1ccc(C)c(-n2nnnc2Sc2nnnn2-c2ccccc2)c1	?	16µM*	21µM*	-109*	13µM*	?
CC(=O)Nc1sc2c(c1C#N)CCC2	10%	7%	?	11	-6%	-1%
Cc1noc(C)c1-c1nccc(-n2ccnc2)n1	/	/	/	/	-3%	4%
O=Cc1cc2ccccc2nc1SCCCF	16µM*	7.3µM*	1%	48	4.6µM*	?
